Laboratory results from PubChem BioAssay AID463173 (ICCB-Longwood Screening Facility, Harvard Medical School, 2010).
In all, about 52,000 compounds went through this assay and about 4,300 (8.3%) were called active. Rule as the data show it: active = survival mostly below about 52% (no sharp cut-off); inactive = mostly above about 56%. The list comes from a sample in which actives are over-represented; it also holds similar structures and randomly drawn compounds.

tested on: DeltatarO mutant; assay: growth inhibition of S. aureus wild type versus tarO mutant, primary screen, teichoic acid synthesis inhibitors, RN4220, OD600 (AID 463173); details: OD600, 18 h, active compounds read low, screened at 18.75 µg/mL (by protocol)

| SMILES | survival |
| --- | --- |
| CCOC(=O)c1c(Oc2ccc(C(=O)OC)cc2)nnc(-c2ccccc2)c1-c1ccccc1 | 74% (inactive) |
| COc1cc(Cl)c(C)cc1NC(=O)c1cnc(N2CCCCC2)c2ccccc12 | 115% (inactive) |
| Cc1cc(NC(=O)NCc2ccc3c(c2)CCN3C(=O)c2ccccc2)ccc1Br | 116% (inactive) |
| CCCc1oc2ccc(NS(=O)(=O)c3ccc(OCC)cc3)cc2c1C(=O)OCC | 65% (inactive) |
| CCc1ccc(CN(Cc2ccco2)C(=O)c2ccc(OC)cc2)cc1 | 52% (active) |
| O=c1[nH]c2sc3c(c2c(=O)n1-c1ccccc1)CCCC3 | 70% (inactive) |
| O=C(Nc1cccc(F)c1)C1CCCN(S(=O)(=O)c2cccc3cccnc23)C1 (stereo not given) | 70% (inactive) |
| CC(=O)c1ccc(NC(=O)c2nc(-c3ccccc3)n(-c3ccccc3Cl)n2)cc1 | 64% (inactive) |
| CN(C)c1ccc(C(CNC(=O)c2ccccc2)N2CCc3ccccc32)cc1 (stereo not given) | 115% (inactive) |
| Cc1ccc(-n2ncc3c(N4CCN(Cc5ccccc5)CC4)ncnc32)cc1Cl | 87% (inactive) |
| CS(=O)(=O)N1CCc2cc(C(=O)Nc3ccc(Cl)c(C(F)(F)F)c3)ccc21 | 33% (active) |
| NC(=O)C1CCN(C(=O)Cn2c(-c3cccs3)cc3ccccc32)CC1 | 73% (inactive) |
| COc1ccc2c(c1)CCc1c(C(=O)Nc3ccc(OC)cc3OC)noc1-2 | 180% (inactive) |
| CC(CCc1ccccc1)NC(=O)Cn1ncc2c3ccccc3n(Cc3cccc(Cl)c3)c2c1=O (stereo not given) | 95% (inactive) |
| O=C(CCN1C(=O)CSC1=O)Nc1ccccc1 | 114% (inactive) |
| COc1ccccc1-c1cc(C(=O)N2CCN(c3ccccc3)CC2)no1 | -15% (active) |
| CCc1c(C)sc2c1CCN(C(=O)Nc1cc(C)ccc1OC)C2c1ccc(F)cc1 (stereo not given) | 144% (inactive) |
| CCOc1ccccc1NC(=O)CC(c1ccc(F)cc1)N1Cc2ccccc2C1=O (stereo not given) | 99% (inactive) |
| CCN(CC)C(=O)c1sc2c(c1C)c(=O)n(-c1ccc(C)c(C)c1)c(=O)n2CC(=O)Nc1ccc(F)cc1 | 92% (inactive) |
| COc1ccc(CCNC(=O)CCc2c(C)nc3c4cccnc4nn3c2C)cc1OC | 87% (inactive) |

| SMILES | survival |
| --- | --- |
| Cc1cc2c(cc3c(SCc4ccc(Cl)cc4)nnc(C)n32)o1 | 57% (inactive) |
| COc1ccc(CC(=O)NCc2ccc3c(c2)CCN3C(=O)c2cccc(C)c2)cc1 | -4% (active) |
| Cc1cc(C)c(NC(=O)CN2C(=O)C3(SCC(=O)N3c3ccc(F)cc3)c3ccccc32)c(C)c1 (stereo not given) | 74% (inactive) |
| CCS(=O)(=O)N1CCc2cc(C(=O)N3CCN(c4ccc(OC)cc4)CC3)ccc21 | 40% (active) |
| O=C(NCc1ccccc1)c1ccc(Cn2c(=O)c3cccn3c3cccnc32)cc1 | 108% (inactive) |
| CC(=O)N1CCc2cc(Br)cc(S(=O)(=O)CCC(=O)N3CCN(c4cccc(C)c4C)CC3)c21 | 45% (active) |
| Cc1ccc(S(=O)(=O)Cn2nnnc2CN2CCC(Cc3ccccc3)CC2)cc1 | 100% (inactive) |
| Cc1c(NC(=O)c2cc(-c3ccc(O)cc3)on2)c(=O)n(-c2ccccc2)n1C | 169% (inactive) |
| Cc1cc(C)c(Cn2c(CCNC(=O)c3ccco3)nc3ccccc32)c(C)c1 | 59% (inactive) |
| O=C(COCc1cc(-c2ccco2)on1)Nc1ccc(OC(F)(F)F)cc1 | 92% (inactive) |
| O=C(NCCCN1CCN(c2ccccc2)CC1)c1cc2c(s1)-c1ccccc1OC2 | 53% (inactive) |
| CCOc1ccc(OCC)c(NC(=O)C(NS(=O)(=O)c2cccs2)c2ccccc2)c1 (stereo not given) | 66% (inactive) |
| COc1ccc(Cl)cc1NC(=O)CSc1nc2c([nH]c3ccccc32)c(=O)n1-c1ccccc1 | 81% (inactive) |
| Cc1ccc2nc(NC(=O)c3nc(SCc4ccccc4C)ncc3Cl)sc2c1 | 98% (inactive) |
| Cc1ccc(-n2nc(C(=O)N(C)c3ccccc3Cl)c3c4ccccc4n(C)c3c2=O)cc1 | 88% (inactive) |
| CC(C)(C)C1CCc2nc(NC(=O)Cc3ccc(Cl)cc3)sc2C1 (stereo not given) | 18% (active) |
| COc1ccccc1CNC(=O)Cn1ncc2c(=O)oc3ccc(C)cc3c21 | 78% (inactive) |
| Cc1nn(-c2ccccc2)c(Cl)c1C(N)=O | 73% (inactive) |
| CCn1c(C(=O)NCCc2ccc(OC)c(OC)c2)cc2sc(Cl)cc21 | 32% (active) |
| COc1cccc(CNC(=O)CN2C(=O)COc3ccc(S(=O)(=O)N4CCOCC4)cc32)c1 | 94% (inactive) |

| SMILES | survival |
| --- | --- |
| COCCNC(=O)Cn1nc(N2CCN(c3ccccc3OC)CC2)ccc1=O | 94% (inactive) |
| O=c1c2cccnc2n(Cc2cccc(F)c2)c(=O)n1Cc1ccccc1Cl | 91% (inactive) |
| Cc1ccccc1CNC(=O)CN1CCSc2ccccc21 | 89% (inactive) |
| CC(C)C(=O)Nc1nnc(S(=O)(=O)N2c3ccccc3CC2C)s1 (stereo not given) | 87% (inactive) |
| Cc1c(-c2nsc(NC(=O)c3ccc(Cl)cc3)n2)nnn1-c1ccc(C(C)C)cc1 | 66% (inactive) |
| CCCc1ccc(-c2ccc(C(=O)Oc3ccc(Br)cc3)cc2)nc1 | 136% (inactive) |
| CCc1ccc2nc(N3CCCCC3)c(C#N)cc2c1 | 88% (inactive) |
| Cc1ccc(-n2nnc(-c3nsc(NC(=O)c4cccc(Cl)c4)n3)c2C)cc1C | 76% (inactive) |
| COc1ccc(S(=O)(=O)N2CCC(c3ccncc3)CC2)cc1Cl | 124% (inactive) |
| CC1CCCc2sc3nc(SCC(=O)c4ccc(Br)cc4)nc(N)c3c21 (stereo not given) | 42% (inactive) |
| Cc1ccc2c(c1)N(C(=O)N1CCC(C(=O)NC3CCCCCC3)CC1)CCO2 | 82% (inactive) |
| Cc1nn(C(C)C(=O)NCc2ccco2)c(=O)c2nn(-c3ccccc3)c(C)c12 (stereo not given) | 37% (active) |
| CCc1cccc(C)c1NC(=O)Cn1ccn(Cc2ccc(Cl)cc2)c(=O)c1=O | 41% (active) |
| CCn1c2ccccc2c2cc(CN3CCN(Cc4ccco4)CC3)ccc21 | 81% (inactive) |
| CCc1ccccc1NC(=O)Nc1cc(C(=O)NCc2ccc(C)cc2)ccc1N1CCCC1 | 113% (inactive) |
| COc1ccc(NC(=O)c2ccco2)cc1NC(=O)C(C)(C)Oc1ccc(Cl)cc1 | 40% (active) |
| O=C(Cc1cccc([N+](=O)[O-])c1)NCc1nc2cccnc2n1Cc1ccc(F)cc1 | 118% (inactive) |
| Cc1ccccc1-c1nnc(SCC(=O)N2CCCc3ccccc32)o1 | 9% (active) |
| CCCSc1nc2sc3c(c2c(=O)n1Cc1ccccc1)CC(C)(CC)OC3 (stereo not given) | 14% (active) |
| COc1ccc2c(c1)CCc1sc(NC(=O)c3ccc(Cl)cc3)nc1-2 | 31% (active) |
